Reference: PubChem BioAssay AID1159580 (chemical genetic matrix, 2015)
“And” between values parts separate entries of the source, which are not always exact repeats. Equal entries are not always repeated. In all, about 5,500 compounds went through this assay and about 2,000 (36%) were called active. Not shown: some 18% with an inconclusive outcome. Cut-off read from the data, not from the text of the source: active = normalized growth mostly below about 0.91 (no sharp cut-off); inconclusive = no clear call, values can overlap the other calls; inactive = mostly above about 0.92. The list shows a part of the results.

Assay: chemical genetic growth profiling, strain panel (AID 1159580);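 note: tested at 20 µM; growth read once vehicle control cultures reached saturation at 30 °C; 1 = growth at the plate median or of vehicle wells; lower values mean less growth of the strain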
Settings: S. cerevisiae deletion strains, growth OD

Measured: normalized growth

CC1(C)S[C@@H]2[C@H](NC(=O)[C@@H](N)c3ccc(O)cc3)C(=O)N2[C@H]1C(=O)O
inactive: locus YAL013W, strain DEP1, stronger effect = lower value 1.01 | locus YAL021C, strain ccr4, stronger effect = lower value 0.97 | locus YAL026C, strain drs2, stronger effect = lower value 0.976 | locus YAL030W, strain snc1, stronger effect = lower value 0.999 | locus YBL061C, strain skt5, stronger effect = lower value 1.01 | locus YBR009C, strain hhf1, stronger effect = lower value 0.951 | locus YBR021W, strain FUR4, stronger effect = lower value 1 | locus YBR023C, strain chs3, stronger effect = lower value 0.996 | locus YBR171W, strain sec66, stronger effect = lower value 0.987 | locus YBR229C, strain ROT2, stronger effect = lower value 1 | locus YBR231C, strain swc5, stronger effect = lower value 1 | locus YBR279W, strain paf1, stronger effect = lower value 0.99 | locus YCL011C, strain gbp2, stronger effect = lower value 0.988 | locus YCL016C, strain dcc1, stronger effect = lower value 0.992 | locus YCL029C, strain bik1, stronger effect = lower value 1.01 | locus YCL069W, strain vba3, stronger effect = lower value 0.989 | locus YCR088W, strain abp1, stronger effect = lower value 0.983 | locus YDL005C, strain med2, stronger effect = lower value 0.993 | locus YDL035C, strain GPR1, stronger effect = lower value 1.02 | locus YDL040C, strain nat1, stronger effect = lower value 0.995 | locus YDL074C, strain BRE1, stronger effect = lower value 1.01 | locus YDL101C, strain DUN1, stronger effect = lower value 1.01 | locus YDL185W, strain tfp1, stronger effect = lower value 0.997 | locus YDL192W, strain arf1, stronger effect = lower value 1 | locus YDR001C, strain nth1, stronger effect = lower value 0.964 | locus YDR069C, strain doa4, stronger effect = lower value 1.01 | locus YDR101C, strain arx1, stronger effect = lower value 1 | locus YDR137W, strain rgp1, stronger effect = lower value 0.938 | locus YDR159W, strain sac3, stronger effect = lower value 0.991 | locus YDR162C, strain NBP2, stronger effect = lower value 1.03 | locus YDR195W, strain ref2 0.98 | locus YDR297W, strain sur2, stronger effect = lower value 0.998 | locus YDR318W, strain mcm21, stronger effect = lower value 0.998 | locus YDR334W, strain swr1, stronger effect = lower value 0.982 | locus YDR335W, strain msn5, stronger effect = lower value 0.996 | locus YDR388W, stronger effect = lower value 1.01 | locus YDR392W, strain spt3, stronger effect = lower value 0.936 | locus YDR502C, strain sam2, stronger effect = lower value 0.999 | locus YEL003W, strain gim4, stronger effect = lower value 0.991 | locus YEL037C, strain rad23, stronger effect = lower value 0.983 | locus YEL061C, strain CIN8 (second series), stronger effect = lower value 0.988 | locus YEL061C, strain CIN8, stronger effect = lower value 1.01 | locus YER015W, strain faa2, stronger effect = lower value 0.998 | locus YER016W, strain bim1, stronger effect = lower value 0.967 | locus YER110C, stronger effect = lower value 1.01 | locus YER111C, strain swi4, stronger effect = lower value 0.98 | locus YER155C, strain BEM2 (second series), stronger effect = lower value 0.996 | locus YER155C, strain BEM2, stronger effect = lower value 1 | locus YER167W, strain BCK2, stronger effect = lower value 1.01 | locus YFR010W, strain ubp6, stronger effect = lower value 0.987 | locus YGL078C, strain dbp3, stronger effect = lower value 1 | locus YGL086W, strain mad1, stronger effect = lower value 0.994 | locus YGL167C, strain pmr1, stronger effect = lower value 1.01 | locus YGL173C, strain kem1, stronger effect = lower value 1.02 | locus YGL227W, strain vid30, stronger effect = lower value 1 | locus YGL240W, strain doc1, stronger effect = lower value 1.02 | locus YGL248W, strain PDE1, stronger effect = lower value 1.02 | locus YGL253W, strain hxk2, stronger effect = lower value 0.99 | locus YGR078C, strain PAC10, stronger effect = lower value 1 | locus YGR135W, strain pre9, stronger effect = lower value 0.986 | locus YGR252W, strain gcn5, stronger effect = lower value 0.954 | locus YHR013C, strain ard1, stronger effect = lower value 1.03 | locus YHR027C, strain rpn1, stronger effect = lower value 0.989 | locus YHR030C, strain SLT2, stronger effect = lower value 1.01 and 1.03 | locus YHR079C, strain IRE1 (second series), stronger effect = lower value 0.996 | locus YHR079C, strain IRE1, stronger effect = lower value 1.06 | locus YHR094C, strain hxt1, stronger effect = lower value 1 | locus YHR129C, strain ARP1, stronger effect = lower value 1.01 | locus YHR142W, strain chs7, stronger effect = lower value 0.982 | locus YHR200W, strain rpn10, stronger effect = lower value 0.995 | locus YIL066C, strain RNR3, stronger effect = lower value 1.03 | locus YIL073C, strain SPO22, stronger effect = lower value 1.04 | locus YIL125W, strain kgd1, stronger effect = lower value 1 | locus YIR030C, strain dcg1, stronger effect = lower value 1 | locus YJL092W, strain hpr5, stronger effect = lower value 0.991 | locus YJL095W, strain BCK1 (second series), stronger effect = lower value 0.983 | locus YJL095W, strain BCK1, stronger effect = lower value 1.02 and 1.06 | locus YJL115W, strain asf1, stronger effect = lower value 0.979 | locus YJL129C, strain trk1, stronger effect = lower value 1 | locus YJL134W, strain LCB3, stronger effect = lower value 1.01 | locus YJL154C, strain vps35, stronger effect = lower value 0.991 | locus YJL164C, strain tpk1, stronger effect = lower value 0.995 | locus YJL166W, strain qcr8, stronger effect = lower value 1.02 | locus YJL168C, strain set2, stronger effect = lower value 0.997 | locus YJL187C, strain SWE1 (second series), stronger effect = lower value 1.01 | locus YJL187C, strain SWE1, stronger effect = lower value 0.998 | locus YJR043C, strain POL32, stronger effect = lower value 1.01 | locus YJR066W, strain TOR1, stronger effect = lower value 1.01 | locus YJR075W, strain HOC1, stronger effect = lower value 1.02 | locus YKL009W, strain mrt4, stronger effect = lower value 1.02 | locus YKL068W, stronger effect = lower value 1 | locus YKL085W, strain MDH1 (second series), stronger effect = lower value 1.01 | locus YKL085W, strain MDH1, stronger effect = lower value 1.01 | locus YKL160W, strain elf1, stronger effect = lower value 1.01 | locus YKR001C, strain vps1, stronger effect = lower value 0.982 | locus YKR026C, strain gcn3, stronger effect = lower value 1.07 | locus YKR091W, strain srl3, stronger effect = lower value 1 | locus YLL001W, strain dnm1, stronger effect = lower value 1.02 | locus YLL026W, stronger effect = lower value 0.992 | locus YLL041C, strain sdh2, stronger effect = lower value 0.999 | locus YLR027C, strain aat2, stronger effect = lower value 0.993 | locus YLR039C, strain RIC1, stronger effect = lower value 1 | locus YLR058C, strain SHM2, stronger effect = lower value 1.01 | locus YLR102C, strain apc9, stronger effect = lower value 0.997 | locus YLR113W, strain HOG1, stronger effect = lower value 1.04 | locus YLR221C, strain rsa3, stronger effect = lower value 0.991 | locus YLR258W, strain gsy2, stronger effect = lower value 0.991 | locus YLR262C, strain YPT6 (second series), stronger effect = lower value 0.975 | locus YLR262C, strain YPT6, stronger effect = lower value 1.09 | locus YLR268W, strain sec22, stronger effect = lower value 1.01 | locus YLR320W, strain mms22, stronger effect = lower value 0.987 | locus YLR330W, strain CHS5, stronger effect = lower value 1.01 | locus YLR342W, strain FKS1 (second series), stronger effect = lower value 0.974 | locus YLR342W, strain FKS1, stronger effect = lower value 1.01 | locus YLR357W, strain rsc2, stronger effect = lower value 1.02 | locus YLR370C, strain arc18, stronger effect = lower value 0.999 | locus YLR371W, strain rom2, stronger effect = lower value 0.991 | locus YLR384C, strain iki3, stronger effect = lower value 0.989 | locus YLR418C, strain cdc73, stronger effect = lower value 0.994 | locus YML016C, strain PPZ1, stronger effect = lower value 1.01 | locus YML032C, strain rad52, stronger effect = lower value 1.01 | locus YML120C, strain ndi1, stronger effect = lower value 0.997 | locus YML124C, strain tub3, stronger effect = lower value 0.985 | locus YMR058W, strain fet3, stronger effect = lower value 0.995 | locus YMR078C, strain ctf18, stronger effect = lower value 0.994 | locus YMR125W, strain sto1, stronger effect = lower value 0.998 | locus YMR129W, stronger effect = lower value 0.988 | locus YMR205C, strain PFK2, stronger effect = lower value 1 | locus YMR223W, strain ubp8, stronger effect = lower value 0.997 | locus YMR231W, strain pep5, stronger effect = lower value 1 | locus YMR263W, strain SAP30, stronger effect = lower value 1 | locus YMR307W, strain GAS1, stronger effect = lower value 0.969 | locus YNL067W, strain RPL9B, stronger effect = lower value 1.01 | locus YNL071W, strain lat1, stronger effect = lower value 0.984 | locus YNL153C, strain GIM3, stronger effect = lower value 1 | locus YNL183C, strain NPR1, stronger effect = lower value 1 | locus YNL209W, strain ssb2, stronger effect = lower value 0.995 | locus YNL233W, strain BNI4, stronger effect = lower value 1.02 | locus YNL248C, strain rpa49, stronger effect = lower value 1.03 | locus YNL250W, strain rad50, stronger effect = lower value 1 | locus YNL271C, strain bni1, stronger effect = lower value 1 | locus YNL298W, strain CLA4, stronger effect = lower value 0.984 | locus YNL307C, strain MCK1, stronger effect = lower value 1.03 | locus YNL322C, strain KRE1 (second series), stronger effect = lower value 1 | locus YNL322C, strain KRE1, stronger effect = lower value 1.01 | locus YNR049C, strain mso1, stronger effect = lower value 0.985 | locus YNR052C, strain pop2, stronger effect = lower value 0.999 | locus YOL012C, strain htz1 1.31 | locus YOL147C, strain pex11, stronger effect = lower value 1.01 | locus YOR001W, strain rrp6, stronger effect = lower value 0.997 | locus YOR061W, strain CKA2, stronger effect = lower value 1.02 | locus YOR069W, strain VPS5, stronger effect = lower value 1.01 | locus YOR070C, strain gyp1, stronger effect = lower value 0.999 | locus YOR080W, strain dia2, stronger effect = lower value 1.01 | locus YOR083W, strain WHI5, stronger effect = lower value 1.03 | locus YOR106W, strain vam3, stronger effect = lower value 1 | locus YOR136W, strain idh2, stronger effect = lower value 0.994 | locus YOR144C, strain elg1, stronger effect = lower value 0.991 | locus YOR184W, strain ser1, stronger effect = lower value 1.03 | locus YOR231W, strain MKK1, stronger effect = lower value 1.05 | locus YOR265W, strain rbl2, stronger effect = lower value 0.997 | locus YOR270C, strain vph1, stronger effect = lower value 0.962 | locus YOR290C, strain snf2, stronger effect = lower value 0.975 | locus YOR316C, strain cot1, stronger effect = lower value 0.999 | locus YPL051W, strain arl3, stronger effect = lower value 1.01 | locus YPL078C, strain atp4, stronger effect = lower value 1.01 | locus YPL106C, strain sse1, stronger effect = lower value 0.974 | locus YPL240C, strain hsp82, stronger effect = lower value 0.993 | locus YPL241C, strain CIN2, stronger effect = lower value 1.01 | locus YPL256C, strain CLN2, stronger effect = lower value 1.05 | locus YPR119W, strain clb2, stronger effect = lower value 1 | locus YPR141C, strain kar3, stronger effect = lower value 1.03 | locus YPR163C, strain tif3, stronger effect = lower value 1 | locus YPR167C, strain met16, stronger effect = lower value 0.998 | strain wtn01, stronger effect = lower value 0.976
